Compounds with a hit are over-represented: about 4.1% of the library has one in this group of screens.
DAX1 inh-1: DAX1 (NR0B1) inhibitors, primary screen, cell-based, HEK293, Gal4-DAX1, luciferase luminescence | HEK293 Gal4-DAX1 luciferase reporter | inhibition, % at 6.75 µM | AID 504766, 2011 | Nuclear receptor subfamily 0 group B member 1 (Homo sapiens), P51843 | 340,000 tested, 0.99% active;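 active = inhibition above the mean over all tested compounds plus 3 SD, cut at about 4.2% in these data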;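 also: inhibition shows as a rise in luminescence from relieved DAX1 repression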
Target sequence (P51843 207-470 limits assumed): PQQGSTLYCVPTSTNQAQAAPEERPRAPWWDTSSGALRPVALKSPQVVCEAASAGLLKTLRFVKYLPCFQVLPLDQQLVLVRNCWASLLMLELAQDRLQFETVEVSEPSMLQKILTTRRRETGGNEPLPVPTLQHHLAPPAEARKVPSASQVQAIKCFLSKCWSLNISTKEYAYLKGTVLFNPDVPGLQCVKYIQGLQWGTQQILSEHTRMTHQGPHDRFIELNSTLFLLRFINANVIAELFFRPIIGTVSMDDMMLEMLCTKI
ssDAF12 agonist: S. stercoralis DAF-12 nuclear receptor activators, primary screen, cell-based, luminescence, HEK293, GRIP1 co-expression, lit1-tk-luc | activation, % at 6.8 µM | 370,000 tested, 1% active | HEK293 ssDAF-12/GRIP1 lit1-tk-luc reporter; % of 3 µM dafachronic acid response | AID 652126, 2013;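 active = activation above the mean over all tested compounds plus 3 SD, cut at about 0.9% in these data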
hcDAF-12 act: H. contortus DAF-12 nuclear receptor activators, primary screen, cell-based, luminescence, HEK293, lit1-tk-luc reporter. HEK293 hcDAF-12 lit1-tk-luc reporter; 0% DMSO, 100% Δ7-dafachronic acid. activation, % at 6.8 µM. 370,000 tested, 1.4% active. AID 652067, 2013;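 active = activation above the mean of all tested compounds plus 3 SD, cut at about 5.5% in these data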
DAX1 inh-2: DAX1 (NR0B1) inhibitors on StAR promoter, primary screen, cell-based, luminescence, SF-1 (NR5A1), full-length DAX-1 | 370,000 tested, 1.1% active | inhibition, % at 6.8 µM | AID 652010, 2013 | HEK293T StAR-luciferase reporter, SF-1/DAX-1 repression relief;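 active = inhibition above the mean over all tested compounds plus 3 SD, cut at about 3.6% in these data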;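 also: higher inhibition means more luminescence from relief of DAX-1 repression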
hgDAF12 agonist: H. glycines DAF-12 receptor agonists, primary screen, cell-based, luminescence, HEK293, GAL4 fusion, UAS-luciferase | Nuclear hormone receptor DAF-12 (Heterodera glycines), GAL4 fusion | activation, % at 6.8 µM | HEK293 GAL4-hgDAF12 UAS-luciferase reporter, agonist luminescence; normalized to butyrate control | 370,000 tested, 1.8% active;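 active = activation above a cutoff set at the mean of all screened compounds plus 3 SD, cut at about 10% in these data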
Large screens that a line does not name were inactive.

COc1cc(/C=C(\C#N)C(=O)Nc2cccc(C(=O)O)c2)ccc1OCc1ccc(C)cc1	hcDAF-12 act 6.5
CCCN(CCC)S(=O)(=O)c1ccc(C(=O)NCc2n[nH]c(=S)n2-c2ccc(Cl)c(Cl)c2)cc1	DAX1 inh-1 5.2
COc1ccccc1-c1nnc(SCC(=O)N2CCCCC2)o1	none
Cc1cc(/C=C2\C(=N)N3N=CSC3=NC2=O)c(C)n1Cc1ccccc1	DAX1 inh-1 5.4
COc1cc(Nc2cccc(-c3ccccc3)n2)cc(OC)c1OC	none (no result: DAX1 inh-1)
CCOc1ccccc1C(=O)Nc1ccccc1-c1ccccc1	hcDAF-12 act 5.7
COc1ccc(Nc2nc(-c3cccs3)cs2)c(OC)c1	DAX1 inh-1 4.9, ssDAF12 agonist 1.1
CCc1ccccc1NC(=O)C1CCN(C(=O)c2cccs2)CC1	DAX1 inh-1 4.4
FC(F)(F)c1cccc(Cn2ccc3ccc(-c4ccc5ccn(Cc6cccc(C(F)(F)F)c6)c5c4)cc32)c1	none (no result: DAX1 inh-1)
Cc1noc(C)c1NC(=O)Nc1ccc2c(c1)C(=O)N([C@H](C)CO)C[C@H](C)[C@@H](CN(C)C(=O)NC(C)C)O2	none
CCCCN(CCCC)CCNC(=O)c1cn(CC)c2ccc(S(=O)(=O)N3CCCC3)cc2c1=O	DAX1 inh-2 4.5
O=C(NNC(=S)Nc1ccc(F)cc1)c1cccc([N+](=O)[O-])c1	ssDAF12 agonist 1.8
Cn1cc([C@]2(O)C(=O)Nc3ccc(Br)cc32)c2ccccc21	ssDAF12 agonist 0.9 (no result: DAX1 inh-1)
C/C(=N/NC(=O)c1ccco1)c1cccc(NC(=O)c2ccc(C)o2)c1	hgDAF12 agonist 13
N/C(=N\OC(=O)c1ccccc1[N+](=O)[O-])c1ccccn1	hgDAF12 agonist 10.5
NS(=O)(=O)c1ccc(CCNc2ccnc3cc(Cl)ccc23)cc1	none
Cc1ccccc1NC(=O)c1onc2c1CCCC2	none
CCCCN(C(=O)CSc1cc(C)c2ccc(OC)cc2n1)c1c(N)n(Cc2ccccc2)c(=O)[nH]c1=O	ssDAF12 agonist 4.8
CN(C)c1ccc(NC(=O)CCCc2ccccc2)cc1	hgDAF12 agonist 12
O=C(COc1c(Cl)cc(Cl)cc1Cl)N/N=C/c1ccc[nH]1	none (no result: DAX1 inh-1, DAX1 inh-2)
COc1ccc(-c2csc(Nc3ccc(Oc4ccccc4)cc3)n2)cc1	none (no result: DAX1 inh-1)
COc1cccc(/C=C2\CC3(OC(=O)C4CCCCC4)CCCN2C3)c1 (stereo not drawn)	none (no result: DAX1 inh-1)
Cc1nc(C2COc3ccccc3O2)sc1C(=O)O (stereo not drawn)	DAX1 inh-1 5.5
O=C(COc1ccc(Br)cc1Br)NC(=O)NC1CCCC1	DAX1 inh-2 4.0
CC1(C(=O)NS(=O)(=O)c2ccc(C#N)cc2)CCN1C(=O)Cc1ccc(-c2ccccc2)cc1 (stereo not drawn)	none (no result: DAX1 inh-1)
Cc1ccc(C(=O)C2CC2)c(C)c1	ssDAF12 agonist 3.1
COc1cccc(NC(=O)Nc2cc(C(=O)O)ccc2C)c1	none
Cc1ccc(CN2CCCCC(NC(=O)c3ccc(-c4ccccc4)cc3)C2=O)cc1 (stereo not drawn)	none (no result: DAX1 inh-1)
O=C(NCCC1=CCCCC1)c1ccc(CN2CCOCC2)cc1	ssDAF12 agonist 0.9
Cc1ccc(NC(=O)CSc2nnc(C)c(=O)n2N)cc1Cl	none
Brc1ccc2nc(C3CCCCC3)c(Cc3ccsc3)n2c1	none (no result: DAX1 inh-1)
Cc1cc(C(=O)NCCC2=CCCCC2)ccc1[N+](=O)[O-]	hgDAF12 agonist 10.9 (no result: DAX1 inh-1)
CCOC(=O)/C(N=Nc1ccc2c(c1)OCO2)=C(\C)O	DAX1 inh-1 6.3
CC1(c2cccc(Br)c2)NC(=O)N(CC(=O)Nc2cccnc2Cl)C1=O (stereo not drawn)	DAX1 inh-2 3.7
COc1cc(OC)cc(-c2noc(-c3csc([C@H]4C[C@H](O)[C@@H](CO)O4)n3)n2)c1	none (no result: DAX1 inh-1)
Cc1c(C)c2ccc(OC(C)C(=O)N[C@@H](Cc3c[nH]c4ccccc34)C(=O)O)c(C)c2oc1=O (stereo partly drawn)	hcDAF-12 act 5.9
CCCN1Cc2cccc(C(=O)Nc3ccc4c(c3)OCO4)c2C1=O	none
COC(=O)[C@H]1C[C@@]2(N3CCCCC3)c3ccccc3N(C(=O)OC(C)(C)C)[C@H]2N1C(=O)OC(C)(C)C	none (no result: DAX1 inh-1)
